Measured values: PubChem BioAssay
Active and inactive are the calls of the source.

Experiments:
[1] = adipocyte viability effects, profiling panel, cell-based, 3T3-L1 adipocytes, calcein-AM fluorescence, 48 h, basal (AID 1163); conditions: 3T3-L1 adipocytes viability, higher = more signal
[2] = HepG2 cell viability effects, profiling panel, calcein-AM fluorescence, 48 h, basal (AID 1164); conditions: higher = more signal
[3] = MM1S cell viability effects, profiling panel, calcein-AM fluorescence, 48 h, basal (AID 1165); conditions: higher = more signal;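 also: viability of MM1S multiple myeloma cells under basal unstimulated conditions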
[4] = basal RPMI8226 viability, no added stimulus, profiling panel, cell-based, calcein-AM fluorescence, 48 h, PK04 Diversity Set (AID 1166); conditions: RPMI8226 myeloma viability, higher = more signal;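 also: cells grown under basal conditions without added stimulus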
[5] = basal HepG2 mitochondrial membrane potential changes, profiling panel, cell-based, JC-1 fluorescence, 24 h, 100 nL compound (AID 1167); conditions: higher = more signal
[6] = basal 3T3-L1 adipocyte mitochondrial potential changes, profiling panel, cell-based, JC-1 fluorescence, 3T3-L1 adipocytes, 24 h, 100 nL compound (AID 1168); conditions: JC-1 mitochondrial fluorescence, higher = more signal, called active from +8 up or from −8 down
[7] = basal RPMI8226 mitochondrial membrane potential changes, profiling panel, cell-based, JC-1 fluorescence, 24 h, 100 nL compound (AID 1169); conditions: RPMI8226 myeloma, JC-1 mitochondrial potential fluorescence, higher = more signal
[8] = basal MM1S mitochondrial membrane potential changes, profiling panel, cell-based, JC-1 fluorescence, 24 h, 100 nL compound (AID 1170); conditions: higher = more signal
[9] = A549 lung cancer cell viability effects, profiling panel, resazurin fluorescence, 24 h, PK04 Diversity Set (AID 1171); conditions: higher = more signal, called active from +8 up or from −8 down
[10] = HepG2 liver cancer cell viability effects, profiling panel, resazurin fluorescence, 24 h, PK04 Diversity Set (AID 1172); conditions: higher = more signal
[11] = basal S. cerevisiae growth modulation, no modifier, primary screen, OD600, strain BY4716, 24 h, basal condition (AID 1173); conditions: OD600, 24 h, higher = more signal, called active from +8 up or from −8 down
[12] = MM1S myeloma cell viability, profiling panel, resazurin fluorescence, basal, 24 h, PK04 Diversity Set (AID 1174); conditions: higher = more signal, called active from +8 up or from −8 down;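 also: MM1S multiple myeloma cell line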
[13] = target: Dihydroorotate dehydrogenase (quinone), mitochondrial (Plasmodium falciparum (isolate 3D7)) (UniProt Q08210); assay: PfDHODH enzyme inhibitors, primary screen, biochemical, C-terminal His tag, absorbance 600 nm (AID 1175); conditions: DCIP absorbance 600 nm, higher = more signal, called active from +8 up or from −8 down;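 also: recombinant parasite enzyme with a five histidine tag at its C terminus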
[14] = S. cerevisiae RM11-1a growth modifiers, primary screen, strain RM11-1a, OD600, basal, 24 h (AID 1177); conditions: OD600, 24 h, higher = more signal, called active from +8 up or from −8 down;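 also: cultures grown under basal conditions with no added stressor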
[15] = E. coli acrAB mutant growth effects, primary screen, E. coli filamentation inducers, strain DRC39, OD650, 24 h (AID 1178); conditions: higher = more signal, called active from +8 up or from −8 down;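 also: growth measured as culture turbidity by optical density at 650 nm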
[16] = E. coli acrAB mutant growth effects, primary screen, E. coli filamentation inducers, strain DRC39, OD650, 48 h (AID 1179);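 also: screen aims at cell division blockers that make cells filament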; conditions: E. coli DRC39 delta-acrAB growth, higher = more signal, called active from +8 up or from −8 down
[17] = RPMI8226 myeloma cell viability, profiling panel, resazurin fluorescence, basal, 24 h, PK04 Diversity Set (AID 1180); conditions: higher = more signal;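 also: RPMI8826 multiple myeloma cell line at 5000 cells per well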
[18] = target: E3 ubiquitin-protein ligase XIAP (Homo sapiens) (UniProt P98170); assay: XIAP binders, primary screen, biophysical, small-molecule microarray, fluorescence 635 nm (AID 1181); conditions: small-molecule microarray binding, higher = more signal;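 also: score merges 667 nm emission and signal to noise over triplicate slides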
[19] = system: XIP peptide (Xip251-270) binding; assay: small-molecule binders of XIP peptide, primary screen, biochemical, small-molecule microarray, fluorescence 635/667 nm, 0.1 µg/mL protein (AID 1182); conditions: fluorescent protein binding, 635 nm, higher = more signal, called active from +8 up or from −8 down
XIP peptide (Xip251-270) = assay: small-molecule binders of XIP peptide, primary screen, biochemical, small-molecule microarray, fluorescence 635/667 nm, 0.5 µg/mL protein (AID 1183); conditions: small-molecule microarray binding, fluorescence 635 nm; higher = more signal

Chain of E3 ubiquitin-protein ligase XIAP (Homo sapiens) (P98170 whole entry, looked up): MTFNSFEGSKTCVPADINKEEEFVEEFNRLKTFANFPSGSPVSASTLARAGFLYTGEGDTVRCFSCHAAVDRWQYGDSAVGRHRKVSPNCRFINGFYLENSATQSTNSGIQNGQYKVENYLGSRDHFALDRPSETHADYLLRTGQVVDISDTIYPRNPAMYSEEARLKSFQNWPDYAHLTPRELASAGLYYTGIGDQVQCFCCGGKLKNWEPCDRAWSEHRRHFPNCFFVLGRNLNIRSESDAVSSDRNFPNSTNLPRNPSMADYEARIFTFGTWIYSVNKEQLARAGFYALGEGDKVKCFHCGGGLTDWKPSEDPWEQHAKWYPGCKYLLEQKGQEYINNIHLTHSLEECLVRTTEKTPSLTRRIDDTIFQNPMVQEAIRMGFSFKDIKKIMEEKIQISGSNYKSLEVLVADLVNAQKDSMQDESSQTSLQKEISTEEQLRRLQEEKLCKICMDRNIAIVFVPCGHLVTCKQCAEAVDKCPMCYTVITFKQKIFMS
Chain of Dihydroorotate dehydrogenase (quinone), mitochondrial (Plasmodium falciparum (isolate 3D7)) (Q08210 whole entry, looked up): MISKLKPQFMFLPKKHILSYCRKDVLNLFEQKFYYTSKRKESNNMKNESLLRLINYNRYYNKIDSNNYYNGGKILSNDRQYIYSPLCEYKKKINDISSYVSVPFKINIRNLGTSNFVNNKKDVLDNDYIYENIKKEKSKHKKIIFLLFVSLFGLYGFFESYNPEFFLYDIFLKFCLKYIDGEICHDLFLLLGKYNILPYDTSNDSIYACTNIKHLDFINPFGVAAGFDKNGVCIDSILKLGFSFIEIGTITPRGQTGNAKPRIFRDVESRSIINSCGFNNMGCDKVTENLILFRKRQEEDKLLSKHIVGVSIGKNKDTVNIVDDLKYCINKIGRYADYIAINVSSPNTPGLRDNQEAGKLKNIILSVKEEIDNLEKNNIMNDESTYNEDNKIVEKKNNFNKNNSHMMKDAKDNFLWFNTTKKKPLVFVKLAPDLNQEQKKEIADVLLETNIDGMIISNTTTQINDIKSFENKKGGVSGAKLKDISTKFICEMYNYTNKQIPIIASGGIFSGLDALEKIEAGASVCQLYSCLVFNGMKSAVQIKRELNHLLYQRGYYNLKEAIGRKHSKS

For `CC(C)(C)OC(=O)CC[C@]1(C(=O)NCc2ccccc2)N=C(c2ccc(OCCCO)cc2)O[C@H]1c1ccccc1N=[N+]=[N-]`, the z-score [1] was 2.99, the z-score [2] was -0.957 and the z-score [3] was -0.369. For the same compound, the z-score [4] was -1.52, the z-score [5] was 2.24 and the z-score [6] was 2.6 (inactive). The z-score [7] was -0.578, the z-score [8] was -0.669 and the z-score [9] was -0.413 (inactive). For the same compound, the z-score [10] was 0.384, the z-score [11] was 0 (inactive) and the z-score [12] was -0.439 (inactive). For the same compound, the composite z-score [13] was 1.18 (inactive), the z-score [14] was 0.892 (inactive) and the z-score [15] was 3.14 (inactive). The z-score [16] was 1.08 (inactive), the z-score [17] was -0.2 and the composite z-score [18] was -0.0095. The composite z-score [19] was 0.735 (inactive) and the composite z-score (XIP peptide (Xip251-270)) was 0.725.

`[N-]=[N+]=NCc1ccccc1C[C@@]1(C(=O)O)N=C(c2ccc(OCCCO)cc2)O[C@@H]1c1ccccc1` gave a z-score [1] of 0.298, a z-score [2] of -0.187 and a z-score [3] of -0.139. For the same compound, the z-score [4] was 0.0527, the z-score [5] was -0.586 and the z-score [6] was 0.493 (inactive). For the same compound, the z-score [7] was -0.497, the z-score [8] was 0.394 and the z-score [9] was 0.946 (inactive). The z-score [10] was 0.458, the z-score [11] was -3.34 (inactive) and the z-score [12] was 0.954 (inactive). The composite z-score [13] was 0.0567 (inactive), the z-score [14] was -1.01 (inactive) and the z-score [15] was 2.63 (inactive). For the same compound, the z-score [16] was 1.26 (inactive), the z-score [17] was 0.903 and the composite z-score [18] was 0.188. The composite z-score [19] was 1.35 (inactive) and the composite z-score (XIP peptide (Xip251-270)) was 0.687.

In the case of `C=C[C@H](OC)[C@@H](OC(=O)Nc1ccc(OC)cc1)c1ccc(OC)c(O)c1`, the z-score [1] is reported as 0.922, the z-score [2] is reported as -0.737 and the z-score [3] is reported as 0.478. For the same compound, the z-score [4] was 0.294, the z-score [5] was -0.638 and the z-score [6] was 1.02 (inactive). For the same compound, the z-score [7] was 0.756, the z-score [8] was 0.206 and the z-score [9] was 0.304 (inactive). For the same compound, the z-score [10] was 0.895, the z-score [11] was -1.01 (inactive) and the z-score [12] was 1.12 (inactive). The composite z-score [13] was 0.465 (inactive), the z-score [14] was 0.0923 (inactive) and the z-score [15] was 1.89 (inactive). The z-score [16] was 1.29 (inactive), the z-score [17] was 1.15 and the composite z-score [18] was 0.0073. The composite z-score [19] was 1.11 (inactive) and the composite z-score (XIP peptide (Xip251-270)) was -1.18.

`C#CCOc1ccc(C[C@H]2C(=O)O[C@H](Cc3ccccc3)[C@H](/C=C/C3CC3)N2CC#C)cc1` gave a z-score [1] of 0.892, a z-score [2] of -0.99 and a z-score [3] of -1.63. The z-score [4] was -1.89, the z-score [5] was 2.08 and the z-score [6] was 0.476 (inactive). The z-score [7] was -0.599, the z-score [8] was 0.0151 and the z-score [9] was 1.51 (inactive). For the same compound, the z-score [10] was 1.71, the z-score [11] was -0.783 (inactive) and the z-score [12] was 0.35 (inactive). For the same compound, the composite z-score [13] was 0.656 (inactive), the z-score [14] was 1.29 (inactive) and the z-score [15] was 2.66 (inactive). The z-score [16] was 1.81 (inactive), the z-score [17] was 0.915 and the composite z-score [18] was -0.144. For the same compound, the composite z-score [19] was 0.294 (inactive) and the composite z-score (XIP peptide (Xip251-270)) was -0.237.

Work on `NCCCCCNC(=O)[C@H]1C[C@H]2C(=O)NCC(=O)N2[C@H]1c1ccc(O)cc1` yielded a z-score [1] of 1.46, a z-score [2] of -0.252 and a z-score [3] of -0.249. For the same compound, the z-score [4] was 0.502, the z-score [5] was 0.848 and the z-score [6] was -0.36 (inactive). For the same compound, the z-score [7] was -0.806, the z-score [8] was 0.231 and the z-score [9] was 0.518 (inactive). The z-score [10] was -1.2, the z-score [11] was 0.375 (inactive) and the z-score [12] was 0.352 (inactive). The composite z-score [13] was -0.0658 (inactive), the z-score [14] was 0.774 (inactive) and the z-score [15] was 0.172 (inactive). The z-score [16] was 0.214 (inactive), the z-score [17] was 1.18 and the composite z-score [18] was -0.0918. For the same compound, the composite z-score [19] was 1.28 (inactive) and the composite z-score (XIP peptide (Xip251-270)) was 0.57.

Work on `O=C(O)[C@H]1C[C@H]2C(=O)NCC(=O)N2[C@H]1c1cccc(OCCO)c1` yielded a z-score [1] of 0.926, a z-score [2] of -0.59 and a z-score [3] of -1.13. For the same compound, the z-score [4] was -0.319, the z-score [5] was 1.27 and the z-score [6] was -0.116 (inactive). For the same compound, the z-score [7] was -0.186, the z-score [8] was 1.14 and the z-score [9] was -0.0876 (inactive). For the same compound, the z-score [10] was 0.354, the z-score [11] was -1.62 (inactive) and the z-score [12] was 1.21 (inactive). For the same compound, the composite z-score [13] was -1.04 (inactive), the z-score [14] was -1.25 (inactive) and the z-score [15] was 0.712 (inactive). For the same compound, the z-score [16] was -0.057 (inactive), the z-score [17] was 0.62 and the composite z-score [18] was 0.182. For the same compound, the composite z-score [19] was 0.865 (inactive) and the composite z-score (XIP peptide (Xip251-270)) was 0.938.

Compound `CCCCC(=C=CC[C@@H](O)c1ccc(OCCO)cc1)C[C@@H](O)c1cc(Cl)cc(Cl)c1O` has a z-score [1] of 1.37, a z-score [2] of 0.652 and a z-score [3] of -3.38. The z-score [4] was -3.4, the z-score [5] was -0.376 and the z-score [6] was 1.43 (inactive). The z-score [7] was -0.0474, the z-score [8] was 0.781 and the z-score [9] was 2.58 (inactive). For the same compound, the z-score [10] was 2.12, the z-score [11] was -5.94 (inactive) and the z-score [12] was 0.199 (inactive). The composite z-score [13] was -2.43 (inactive), the z-score [14] was -3.1 (inactive) and the z-score [15] was 3.34 (inactive). For the same compound, the z-score [16] was 2.27 (inactive), the z-score [17] was 0.285 and the composite z-score [18] was 0.0394. For the same compound, the composite z-score [19] was 0.925 (inactive) and the composite z-score (XIP peptide (Xip251-270)) was 0.365.

For `C[N+](C)(C)CCCC[C@@H]1NC(=O)[C@@H]2C[C@H](C(=O)NCCCCCNC(=O)CS)[C@H](c3ccc(O)cc3)N2C1=O`, the z-score [1] was 1.09, the z-score [2] was -0.792 and the z-score [3] was -0.982. The z-score [4] was 0.027, the z-score [5] was 2 and the z-score [6] was 0.385 (inactive). The z-score [7] was 0.289, the z-score [8] was -0.336 and the z-score [9] was 1.09 (inactive). The z-score [10] was -0.122, the z-score [11] was -1.15 (inactive) and the z-score [12] was 0.941 (inactive). For the same compound, the composite z-score [13] was -1.15 (inactive), the z-score [14] was -1.36 (inactive) and the z-score [15] was 0.513 (inactive). The z-score [16] was 0.355 (inactive), the z-score [17] was 1.55 and the composite z-score [18] was 0.0471. For the same compound, the composite z-score [19] was 0.609 (inactive) and the composite z-score (XIP peptide (Xip251-270)) was 0.184.

`COc1ccc(C(=O)Nc2cccc(CN3C(=O)[C@@]4(O[C@@H](CCO)[C@H]([Si](C)(C)c5ccc(OC)cc5)[C@H]4C)c4ccccc43)c2)cc1` gave a z-score [1] of -0.301, a z-score [2] of -4.74 and a z-score [3] of -2.7. For the same compound, the z-score [4] was -4.46, the z-score [5] was -1.97 and the z-score [6] was 2.77 (inactive). For the same compound, the z-score [7] was -0.972, the z-score [8] was -2.36 and the z-score [9] was -5.62 (inactive). For the same compound, the z-score [10] was -6.42, the z-score [11] was -3.58 (inactive) and the z-score [12] was -9.06 (active). The composite z-score [13] was -0.873 (inactive), the z-score [14] was 2.06 (inactive) and the z-score [15] was 2.75 (inactive). The z-score [16] was 1.55 (inactive), the z-score [17] was -6.22 and the composite z-score [18] was 0.0049. For the same compound, the composite z-score [19] was 0.11 (inactive) and the composite z-score (XIP peptide (Xip251-270)) was 0.115.
